Experiment [1] relates to Wnt5a (protein binding on small-molecule microarray). As to the kind of experiment: Wnt5a binders on small-molecule microarray, primary screen, biophysical, 635/667 nm fluorescence (AID 1142).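 Note: fluorescence read at 667 nm with signal to noise per printed feature.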 The settings on record: 635 nm fluorescence, higher = more signal.
Experiment [2] can be described thus: cell viability in Huh7 cells, primary screen, cytotoxicity control for HCV replication inhibitor project, CellTiter-Glo luminescence, basal, 48 h (AID 1143).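 Note: Huh7 hepatoma cells carrying a hepatitis C replication reporter with no stimulus; test concentration not given here.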 Conditions: Huh7 HCV replicon, higher = more signal, called active from +8 up or from −8 down. For orientation: In ATP-based viability assays light output follows the ATP content of the culture.
The nature of experiment [3]: P. aeruginosa biofilm formation inhibitors, primary screen, PAO1 strain, BacTiter-Glo luminescence, LB-PBS (AID 1144). Conditions: 12 h, higher = more signal.
The nature of experiment [4]: CREB reporter modulators without forskolin, primary screen, cell-based, PC12, CRE-LacZ reporter, unstimulated (AID 1145). The settings on record: no forskolin, luminescence, 4.5 h, higher = more signal, called active from +8 up or from −8 down.
Experiment [5] in a line: CREB reporter modulators under forskolin, primary screen, cell-based, PC12, CRE-LacZ reporter, forskolin-stimulated (AID 1146).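 Note: PC12 cells with 6xCRE LacZ reporter stimulated by forskolin 10 µM; beta-galactosidase reporter signal reflecting CREB driven transcription.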 The settings on record: luminescence, 4.5 h, higher = more signal, called active from +8 up or from −8 down.
The target in experiment [6] is Streptavidin (Streptomyces avidinii) (UniProt P22629). The experiment is described as follows: streptavidin binders on small-molecule microarray, primary screen, artefact control for SMM compound annotation, biophysical, 635/667 nm fluorescence (AID 1147).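 Note: signal reflects streptavidin binding to arrayed compounds as a control protein.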 Conditions: streptavidin binding, higher = more signal.
Sequence of Streptavidin (Streptomyces avidinii) (P22629 whole entry, looked up): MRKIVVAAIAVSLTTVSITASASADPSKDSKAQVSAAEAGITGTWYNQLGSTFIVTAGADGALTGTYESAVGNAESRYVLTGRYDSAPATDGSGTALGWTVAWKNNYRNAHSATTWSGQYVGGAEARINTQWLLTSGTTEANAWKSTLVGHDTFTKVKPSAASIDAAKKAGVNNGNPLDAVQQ
Experiment [7] can be described thus: small-molecule binders of probe aInhba, primary screen, biochemical, small-molecule microarray, 635/667 nm fluorescence (AID 1148).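 Note: score merges 667nm spot fluorescence with signal-to-noise for antibody binding to printed compounds.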 Conditions: higher = more signal.
Experiment [8] concerns the target Torsin-1A (Homo sapiens) (UniProt O14656). The experiment is described as follows: torsin A binders from cell lysate, primary screen, small-molecule microarray, wild-type, 635/667 nm (AID 1149). Conditions: COS7 hTOR1A-WT lysate, 635 nm fluorescence, higher = more signal.
For experiment [9] the target is unchanged. The experiment is described as follows: small-molecule binders of mutant TOR1A in lysate, primary screen, cell lysate, small-molecule microarray, COS7 lysate, 635/667 nm fluorescence (AID 1150).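 Note: score pools 667 nm emission and signal to noise measuring lysate protein binding.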 The settings on record: COS7 hTOR1A mutant lysate, 635 nm fluorescence, higher = more signal.
Experiment [10] has as its system Sonic hedgehog protein (Shh). The experiment is described as follows: small-molecule binders of Shh protein, primary screen, biochemical, small-molecule microarray, 635/667 nm fluorescence (AID 1151).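 Note: Shh protein binding to compounds spotted on small-molecule microarray slides; score combines spot fluorescence intensity with signal-to-noise across triplicate slides.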 The settings on record: small-molecule microarray binding, 635 nm fluorescence; higher = more signal.
Experiment [11] can be described thus: E. coli DRC41 culture turbidity changes, primary screen, E. coli filamentation inducer project, strain DRC41, OD650, 48 h (AID 1152).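 Note: E. coli MC1000 strain DRC41 lacking acrAB efflux pump and sulA.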 Conditions: E. coli DRC41 (acrAB sulA), higher = more signal, called active from +8 up or from −8 down.
A short description of experiment [12]: small-molecule binders of probe aLefty1, primary screen, biochemical, small-molecule microarray, 635/667 nm fluorescence (AID 1153).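 Note: score merges spot fluorescence with signal-to-noise ratio from the scanned slide images.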 Conditions: higher = more signal.
A short description of experiment [13]: PSAC antagonists in infected red cells, primary screen, cell-based, P. falciparum Indochina, OD700, 1 h (AID 1154). The settings on record: P. falciparum Indochina infected RBC osmotic lysis, higher = more signal, called active from +8 up or from −8 down.
Experiment [14] is described as follows: PSAC antagonists in infected red cells, primary screen, cell-based, P. falciparum Indochina, OD700, 2 h (AID 1155).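 Note: lysis reports solute entry through the parasite surface anion channel PSAC; channel blockers reduce lysis of infected cells.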 Conditions: P. falciparum Indochina infected erythrocytes, osmotic lysis OD700; higher = more signal, called active from +8 up or from −8 down.
A short description of experiment [15]: osmotic lysis modulators in infected erythrocytes, primary screen, PSAC antagonist project, cell-based, P. falciparum Indochina, OD700, 3 h (AID 1156). The settings on record: higher = more signal, called active from +8 up or from −8 down.
Experiment [16] in a line: PSAC antagonists in infected red cells, primary screen, cell-based, P. falciparum Indochina, OD700, 18 h (AID 1157). Conditions: P. falciparum Indochina infected erythrocytes, osmotic lysis OD700, 18 h; higher = more signal, called active from +8 up or from −8 down.
A short description of experiment [17]: modulators of S6 phosphorylation in cells, primary screen, cell-based, A549, cytoblot, luminescence, serum-stimulated (AID 1158).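 Note: serum-stimulated A549 lung adenocarcinoma cells; signal is phosphorylated S6 detected by cytoblot immunostaining with HRP secondary.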 The settings on record: A549 phospho-S6 cytoblot, 5 h, higher = more signal.
The target of experiment [18] is NADPH oxidase 2 (Homo sapiens) (UniProt P04839). As to the kind of experiment: NOX2-dependent H2O2 signal modulators, primary screen, NOX inhibitor project, cell-based, HEK293-NOX2, PMA-stimulated, Amplex Red fluorescence (AID 1159). Note: test concentration not given here. Conditions: 45 min, higher = more signal, called active from +8 up or from −8 down.
Sequence of NADPH oxidase 2 (Homo sapiens) (P04839 whole entry, looked up): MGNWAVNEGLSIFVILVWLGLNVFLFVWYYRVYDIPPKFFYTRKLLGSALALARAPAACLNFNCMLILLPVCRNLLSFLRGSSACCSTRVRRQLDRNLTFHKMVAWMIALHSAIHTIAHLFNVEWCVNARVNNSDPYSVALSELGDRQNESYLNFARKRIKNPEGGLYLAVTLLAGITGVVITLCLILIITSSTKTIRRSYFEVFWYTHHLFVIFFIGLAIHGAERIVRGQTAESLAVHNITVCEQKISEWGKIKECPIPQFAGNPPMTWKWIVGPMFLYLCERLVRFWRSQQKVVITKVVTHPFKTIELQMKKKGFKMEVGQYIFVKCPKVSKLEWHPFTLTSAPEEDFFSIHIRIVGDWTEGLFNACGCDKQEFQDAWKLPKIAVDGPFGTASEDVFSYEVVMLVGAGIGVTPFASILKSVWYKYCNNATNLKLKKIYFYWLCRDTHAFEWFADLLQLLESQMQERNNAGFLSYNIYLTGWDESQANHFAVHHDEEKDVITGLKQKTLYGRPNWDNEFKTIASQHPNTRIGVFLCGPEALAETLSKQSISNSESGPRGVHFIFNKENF
Experiment [19] concerns the target NADPH oxidase 4 (Homo sapiens) (UniProt Q9NPH5). As to the kind of experiment: NOX4-dependent H2O2 signal modulators, primary screen, NOX inhibitor project, cell-based, HEK293-NOX4, tetracycline-induced, Amplex Red fluorescence (AID 1160). Conditions: 45 min, higher = more signal, called active from +8 up or from −8 down.
Experiment [20] concerns the target NADPH oxidase 5 (Homo sapiens) (UniProt Q96PH1). The experiment is described as follows: NOX5-dependent H2O2 signal modulators, primary screen, NOX inhibitor project, cell-based, HEK293-NOX5, Amplex Red fluorescence (AID 1161). The settings on record: HEK293-NOX5, ionomycin, 45 min, higher = more signal.

Activity calls are given as the source filed them. Unless noted, the rule behind the calls is not given here.

Sequence of Torsin-1A (Homo sapiens) (O14656 whole entry, looked up): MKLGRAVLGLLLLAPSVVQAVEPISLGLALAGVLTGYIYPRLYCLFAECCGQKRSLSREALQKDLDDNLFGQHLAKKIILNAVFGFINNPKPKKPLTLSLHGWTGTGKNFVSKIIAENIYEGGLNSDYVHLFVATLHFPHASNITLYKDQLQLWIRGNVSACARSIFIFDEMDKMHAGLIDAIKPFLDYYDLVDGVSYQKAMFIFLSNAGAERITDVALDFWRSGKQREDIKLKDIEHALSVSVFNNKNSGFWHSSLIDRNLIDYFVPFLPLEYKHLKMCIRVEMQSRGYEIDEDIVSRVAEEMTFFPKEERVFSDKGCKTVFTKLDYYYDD
Sequence of NADPH oxidase 4 (Homo sapiens) (Q9NPH5 whole entry, looked up): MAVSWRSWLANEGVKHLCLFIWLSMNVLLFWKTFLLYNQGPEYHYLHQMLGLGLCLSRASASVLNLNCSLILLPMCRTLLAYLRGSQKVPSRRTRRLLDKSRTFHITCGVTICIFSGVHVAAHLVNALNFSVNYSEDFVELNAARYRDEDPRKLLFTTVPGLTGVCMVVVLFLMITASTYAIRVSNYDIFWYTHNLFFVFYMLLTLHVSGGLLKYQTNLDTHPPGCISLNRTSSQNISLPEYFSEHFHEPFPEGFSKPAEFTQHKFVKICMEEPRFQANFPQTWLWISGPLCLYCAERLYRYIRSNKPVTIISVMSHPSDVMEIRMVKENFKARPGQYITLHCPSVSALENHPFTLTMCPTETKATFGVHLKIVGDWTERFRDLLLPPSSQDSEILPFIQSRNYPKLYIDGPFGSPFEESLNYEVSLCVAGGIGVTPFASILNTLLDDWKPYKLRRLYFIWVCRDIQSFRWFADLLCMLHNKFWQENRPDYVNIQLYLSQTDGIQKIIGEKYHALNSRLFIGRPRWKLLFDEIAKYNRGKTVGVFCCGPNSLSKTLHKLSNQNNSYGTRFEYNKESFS
Sequence of NADPH oxidase 5 (Homo sapiens) (Q96PH1 whole entry, looked up): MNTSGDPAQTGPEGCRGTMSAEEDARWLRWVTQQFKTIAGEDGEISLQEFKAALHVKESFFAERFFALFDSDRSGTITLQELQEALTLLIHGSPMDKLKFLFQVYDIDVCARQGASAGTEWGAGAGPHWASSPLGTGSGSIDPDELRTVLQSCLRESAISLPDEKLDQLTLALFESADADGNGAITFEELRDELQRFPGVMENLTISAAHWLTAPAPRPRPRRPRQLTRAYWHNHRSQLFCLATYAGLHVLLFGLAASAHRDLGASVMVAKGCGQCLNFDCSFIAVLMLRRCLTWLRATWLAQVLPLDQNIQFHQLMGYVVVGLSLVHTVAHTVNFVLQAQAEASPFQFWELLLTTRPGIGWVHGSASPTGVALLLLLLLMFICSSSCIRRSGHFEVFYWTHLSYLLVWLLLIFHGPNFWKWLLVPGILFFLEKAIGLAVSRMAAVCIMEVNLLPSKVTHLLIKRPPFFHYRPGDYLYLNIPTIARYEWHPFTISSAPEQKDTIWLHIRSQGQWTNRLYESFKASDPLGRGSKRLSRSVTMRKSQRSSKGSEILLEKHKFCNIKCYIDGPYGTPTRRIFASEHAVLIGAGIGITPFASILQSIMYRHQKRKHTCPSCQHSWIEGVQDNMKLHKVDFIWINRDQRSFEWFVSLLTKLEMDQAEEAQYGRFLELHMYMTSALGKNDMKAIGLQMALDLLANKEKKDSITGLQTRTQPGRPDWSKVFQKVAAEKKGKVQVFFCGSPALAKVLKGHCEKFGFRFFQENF

For `COCCOC(=O)N1C(=O)[C@@]2(c3cc(C#CCC(C(=O)OC)C(=O)OC)ccc31)[C@H](c1ccc(OCCO)cc1)N1[C@H](c3ccccc3)[C@H](c3ccccc3)OC(=O)[C@H]1[C@@H]2C(=O)Nc1nc2ccccc2s1`, the composite z-score in experiment [1] is 0.0015; in experiment [6], 0.067; in experiment [7] it was -0.101; in the experiment with Torsin-1A (Homo sapiens) [8], 0.212; in the experiment with Torsin-1A (Homo sapiens) [9], 0.264; in experiment [10], 1.6. In [12], this compound returned a composite z-score of 0.129. The z-score was -1.79 (inactive) in [2]; -0.45 (inactive) in [3]; 0.0384 (inactive) in experiment [4]; 0.282 (inactive) in experiment [5]; 2.25 (inactive) in experiment [11]; 4.99 (inactive) in [13]. Moreover, the z-score was 2.47 (inactive) in experiment [14]; 0.924 (inactive) in experiment [15]; 2.21 (inactive) in [16]; 0.0091 in [17]; 0.892 (inactive) in experiment [18]; 0.647 (inactive) in experiment [19]. In experiment [20], the z-score worked out at 0.93.

As to `COCCOC(=O)N1C(=O)[C@@]2(c3cc(C#CC4=CCCCC4)ccc31)[C@H](C(=O)N1CCCCCCC1)[C@H]1C(=O)O[C@H](c3ccccc3)[C@H](c3ccccc3)N1[C@@H]2c1ccc(OCCO)cc1`, the composite z-score in experiment [1] was 0.636; in experiment [6], 1.29; in [7] it was 0.515; with Torsin-1A (Homo sapiens) [8] it was 1.04; in the experiment with Torsin-1A (Homo sapiens) [9] it was 0.877; in experiment [10], 1.25. The same compound gave a composite z-score in experiment [12] of 1.88. Besides, the z-score in experiment [2] is -3.96 (inactive); in experiment [3], -0.0896 (inactive); in experiment [4] it was -0.199 (inactive); in experiment [5], 0.463 (inactive); in experiment [11], -1.1 (inactive); in experiment [13], 4.58 (inactive). The z-score in experiment [14] is 1.19 (inactive); in experiment [15], -0.26 (inactive); in experiment [16] it was 0.481 (inactive); in experiment [17], 0.118; in experiment [18], 0.983 (inactive); in experiment [19], 0.567 (inactive). This compound had a z-score in experiment [20] of -0.934.

For the compound `Cc1c(NC(=O)/C(C#N)=C/c2ccccc2Cl)c(=O)n(-c2ccccc2)n1C`, the composite z-score in experiment [1] is 0.27; in experiment [6] it was 1.73; in experiment [7], -0.0195; with Torsin-1A (Homo sapiens) [8], 0.461; in the experiment with Torsin-1A (Homo sapiens) [9], 0.159; in [10], 0.0651. The same compound had a composite z-score in experiment [12] of -0.296. For the same compound, the z-score in [2] was -2.11 (inactive); in [3], -0.543 (inactive); in experiment [4], -0.321 (inactive); in [5], -1.21 (inactive); in [11], 1.32 (inactive); in [13], 0.471 (inactive). The z-score in [14] is -1.52 (inactive); in experiment [15], -0.945 (inactive); in experiment [16], -1.34 (inactive); in experiment [17] it was 1.22; in experiment [18], -3.65 (inactive); in experiment [19], -0.56 (inactive). For the same compound, in [20], the z-score amounted to 0.29.

Turning to `COc1ccc([Si](C)(C)[C@@H]2[C@@H](CCn3cc([C@H](O)c4ccccc4)nn3)O[C@]3(C(=O)N(Cc4cccc(N5C(=O)c6cccc7cccc5c67)c4)c4ccccc43)[C@H]2C)cc1`, the composite z-score in experiment [1] was -0.537; in [6], -0.0465; in experiment [7] it was -0.0963; in the experiment with Torsin-1A (Homo sapiens) [8] it was -1.06; with Torsin-1A (Homo sapiens) [9], -0.526; in [10], 0.454. The composite z-score in experiment [12] came out at 0.0056. For the same compound, the z-score is -3.34 (inactive) in [2]; 0.692 (inactive) in experiment [3]; 0.0031 (inactive) in [4]; 0.471 (inactive) in experiment [5]; -0.603 (inactive) in [11]; 1.8 (inactive) in experiment [13]. Moreover, the z-score is 0.662 (inactive) in [14]; 1.1 (inactive) in [15]; 0.794 (inactive) in experiment [16]; -0.256 in [17]; 1.08 (inactive) in experiment [18]; 1.48 (inactive) in experiment [19]. In experiment [20], this compound had a z-score of 2.2.

Values taken from PubChem BioAssay.
